Several values for one entry are separate records, joined by “and”; a condition that tells them apart may be missing. Identical values can stand only once. Counter-ions that a name gives are not always drawn.

This assay has as its system LASCPC-01. Kind of assay: cell viability relative to DMSO control (fraction); higher = less growth inhibition (more viable cells). The settings on record: 2 µM; 72 h. How it is done:
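High-throughput single-dose screen in the LASCPC-01 NEPC cell line in 384-well plates. Cells were treated with each compound at 2 µM for 72 h, and viability was read by CellTiter-Glo luminescence. Values are normalised to the DMSO control (compound/DMSO) from three replicates; only the 5-HT-related subset of the 7315-compound library is given.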
Turning to `O=[N+]([O-])c1ccc2nc(N3CCNCC3)ccc2c1` [Quipazine,6-nitro-,maleate], the cell viability was 1.04.
In turn, `NCCc1c[nH]c2ccc(O)cc12` [Serotonin hydrochloride] yielded a cell viability of 0.606.
Then `CC(N)Cc1c[nH]c2ccc(OCc3cccs3)cc12` (stereo not given), with 1.18; and `CN1c2ccccc2C(NCCCCCCC(=O)O)c2ccc(Cl)cc2S1(=O)=O` (stereo not given) [Tianeptine sodium], with 0.963; and `CN1C(=O)COc2c(C(=O)NC3CN4CCC3CC4)cc(Cl)cc21` (stereo not given) [Azasetron hydrochloride], with 1.44.
The value for `C[C@H](N)CN1CCc2ccc(Br)cc21` [VER-3323 hemifumarate salt] was 1.16; that for `Clc1ccc(C(OCCN2CCCCC2)c2ccccc2)cc1` (stereo not given) [Cloperastine hydrochloride] was 0.924; that for `c1ccc2c(N3CCNCC3)cccc2c1` [1-(1-Naphthyl)piperazine hydrochloride] was 1.08.
Turning to `NCCc1c[nH]c2ccc(O)cc12` [Serotonin HCl], the cell viability stood at 0.977.
The value for `CN1C[C@H](C(=O)N[C@]2(C)O[C@@]3(O)[C@@H]4CCCN4C(=O)[C@H](Cc4ccccc4)N3C2=O)C[C@@H]2c3cccc4[nH]cc(c34)C[C@H]21` [Dihydroergotamine methanesulfonate] was 1.18.
The value for `COc1ccc(C(CN(C)C)C2(O)CCCCC2)cc1` (stereo not given) [Venlafaxine] was 1.04; that for `CCCN(CCC)[C@@H]1CCc2cccc(O)c2C1` [R-(+)-8-Hydroxy-DPAT hydrobromide] was 1.03; that for `CN1C[C@H](CNC(=O)OCc2ccccc2)C[C@@H]2c3cccc4c3c(cn4C)C[C@H]21` [Metergoline] was 0.997.
Then `CCCN(CCC)C1CCc2cccc(O)c2C1` (stereo not given), with 0.92; and `CN1CCC(c2c[nH]c3ccc(O)cc23)CC1`, with 0.966 and 0.511; and `Clc1ccc([C@]23CNC[C@H]2C3)cc1Cl` [Amitifadine hydrochloride], with 0.896.
Compound `COc1cc(N)c(Cl)cc1C(=O)NC1CN2CCC1CC2` (stereo not given) [Zacopride hydrochloride] gave a cell viability of 0.366.
In the case of `O=S1(=O)N(CCN2CC=C(c3c[nH]c4cc(F)ccc34)CC2)c2cccc3c2N1CCC3`, the cell viability stood at 0.982.
Then `N#Cc1ccc(N2CCN(C(=O)COc3ccc4[nH]cc(CCN)c4c3)CC2)cc1` [Donitriptan monohydrochloride], with 1.08.
The value for `CC(N)Cc1cccc(C(F)(F)F)c1` (single isomer, unassigned; (+)) [(+)-Norfenfluramine hydrochloride] was 1.09; that for `COc1ccc(C(CN(C)C)C2(O)CCCCC2)cc1` (stereo not given) [Venlafaxine hydrochloride] was 1.06; that for `COc1cc2c3c(c1OC)-c1ccccc1C[C@H]3N(C)CC2` [Nuciferine] was 0.818.
Then `C[C@H]1CNCCc2ccc(Cl)cc21` [Lorcaserin HCl], with 1.18; and `CNCCc1c[nH]c2ccc(O)cc12` [N-omega-Methyl-5-hydroxytryptamine oxalate salt], with 1.11.
As to `CC(N)Cc1c[nH]c2ccc(O)cc12` (stereo not drawn) [alpha-Methyl-5-hydroxytryptamine maleate], the cell viability was found to be 1.03.
For `C=C[C@H]1CN2CC[C@@]3(C(=O)Nc4ccccc43)[C@@H]2C[C@@H]1/C(=C\OC)C(=O)OC` [Isocorynoxeine], the cell viability was found to be 0.677.
`Cc1[nH]c2ccc(O)cc2c1CCN` [2-Methyl-5-hydroxytryptamine maleate] had a cell viability of 0.982.
`CCCN(CCC)C1CCc2cccc(O)c2C1` (stereo not given) [(?-8-Hydroxy-DPAT hydrobromide] gave a cell viability of 1.16.
The value for `CC[C@@H](CO)NC(=O)[C@@H]1C=C2c3cccc4c3c(cn4C)C[C@H]2N(C)C1` [Methysergide maleate] was 1.1; that for `COc1ccc2[nH]cc(C3=CCNCC3)c2c1` was 0.776.
`NCCc1c[nH]c2ccccc12` [Tryptamine hydrochloride] yielded a cell viability of 0.96.
Then `CN1CCN(c2nc3ccccc3nc2Cl)CC1`, with 0.966.
The compound `CN1CCC[C@@H]1Cc1c[nH]c2ccc(Nc3ncccc3[N+](=O)[O-])cc12` returned a cell viability of 0.897.
Then `COc1ccccc1N1CCNCC1` [1-(2-Methoxyphenyl)piperazine hydrochloride], with 0.869; and `NCCc1c[nH]c2ccccc12` [Tryptamine], with 1.08; and `O=c1ccc2cc3ccoc3c(O)c2o1` [Xanthotoxol], with 1.15.
As to `COc1ccc2c(c1OC)CN1CCc3cc4c(cc3C1C2)OCO4` (stereo not given) [Tetrahydroberberine THB], the cell viability is 0.961.
Turning to `CN1CCN(c2cccc3[nH]c(=O)oc23)CC1` [Pardoprunox hydrochloride], the cell viability was 1.03.
Then `NCCc1c[nH]c2ccc(C(N)=O)cc12` [5-Carboxamidotryptamine maleate], with 1.1; and `C[N+]1(C)C2CCC1CC(OC(=O)c1c[nH]c3ccccc13)C2` (stereo not given) [3-Tropanylindole-3-carboxylate methiodide], with 0.906.

Values taken from the supplement of paper PMC10042075.
